# Screening results: PubChem BioAssay, The Scripps Research Institute Molecular Screening Center
# hcDAF12 agonist – activators of H. contortus DAF-12 nuclear receptor | HEK293 hcDAF-12 lit1-tk-luc reporter, luminescence; 0% DMSO, 100% Δ7-dafachronic acid | activation, % at 6.8 µM | 370,000 compounds, 1.4% hits | AID 652067;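 active = activation above the mean of all tested compounds plus 3 SD, cut at about 5.5% in these data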
# DAX1 inh-1 – blocks DAX1 repression of SF-1 activated StAR promoter; inhibition, % at 6.8 µM; HEK293T StAR-luciferase reporter, SF-1/DAX-1 repression relief; 370,000 compounds, 1.1% hits;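 active = inhibition above the mean over all tested compounds plus 3 SD, cut at about 3.6% in these data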;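 also: higher inhibition means more luminescence from relief of DAX-1 repression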
# DAX1 inh-2 – NR0B1 (DAX1) inhibition; AID 504766; 340,000 compounds, 0.99% hits; HEK293 Gal4-DAX1 luciferase reporter, luminescence; inhibition, % at 6.75 µM;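 active = inhibition above the mean over all tested compounds plus 3 SD, cut at about 4.2% in these data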;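 also: inhibition shows as a rise in luminescence from relieved DAX1 repression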
# ssDAF12 agonist – activates DAF-12 receptor from parasite S. stercoralis. HEK293 ssDAF-12/GRIP1 lit1-tk-luc reporter, luminescence; % of 3 µM dafachronic acid response. activation, % at 6.8 µM. 370,000 compounds, 1% hits. AID 652126;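 active = activation above the mean over all tested compounds plus 3 SD, cut at about 0.9% in these data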
# hgDAF-12 ag – agonists of H. glycines DAF-12 nuclear receptor. HEK293 GAL4-hgDAF12 UAS-luciferase reporter, agonist luminescence; normalized to butyrate control. activation, % at 6.8 µM. 370,000 compounds, 1.8% hits;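 active = activation above a cutoff set at the mean of all screened compounds plus 3 SD, cut at about 10% in these data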
# hgDAF12 conf – hgDAF-12 agonism, confirmation assay; activation, % at 6.8 µM; 3,300 compounds, 80% hits; shares compounds with hgDAF-12 ag; HEK293 GAL4-hgDAF12 luciferase reporter, agonist mode; percent of butyrate response;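 active = mean activation over triplicate wells above the hit cutoff derived from the earlier primary screen, cut at about 11% in these data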
# LXR ag 2 – activates human LXR-beta, counter-screen for DAF-12 agonists; shares compounds with hgDAF-12 ag; HEK293 Gal4-LXR luciferase reporter, 24 h; activation, % at 6.8 µM; 3,300 tested, under 10 active; AID 743051;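 active = mean activation of the triplicate above a set limit carried over from the primary screen, none filed active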
# Target sequence (P55055 whole entry, looked up, the tested form may be a part): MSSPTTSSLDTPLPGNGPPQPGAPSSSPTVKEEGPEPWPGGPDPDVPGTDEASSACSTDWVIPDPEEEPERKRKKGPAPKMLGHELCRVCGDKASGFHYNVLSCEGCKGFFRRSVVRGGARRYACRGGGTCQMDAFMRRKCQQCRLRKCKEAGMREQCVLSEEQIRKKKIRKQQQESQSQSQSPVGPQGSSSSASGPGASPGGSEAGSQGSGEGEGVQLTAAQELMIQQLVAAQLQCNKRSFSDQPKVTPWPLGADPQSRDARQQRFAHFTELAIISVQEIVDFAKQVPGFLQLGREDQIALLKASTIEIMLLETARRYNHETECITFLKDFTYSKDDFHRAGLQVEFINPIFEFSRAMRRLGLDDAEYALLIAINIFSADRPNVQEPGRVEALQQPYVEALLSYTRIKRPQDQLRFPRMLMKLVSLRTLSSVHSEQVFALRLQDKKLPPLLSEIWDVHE
# Hits are given with their value; – = inactive; · = not tested or not shown. A selection: hits, their analogues and other compounds. The true share with any hit is near 4.1%.
SMILES,hcDAF12 agonist,DAX1 inh-1,DAX1 inh-2,ssDAF12 agonist,hgDAF-12 ag,hgDAF12 conf,LXR ag 2
COc1ccc(N(CC(=O)NCC2CCCO2)S(=O)(=O)c2ccccc2)cc1OC (configuration not stated),–,–,–,–,–,·,·
Cc1cc(NC(=O)CN2CCCCC2)no1,–,–,–,–,13.8,–,–
COCCNC(=O)CCc1c(C)nc2nc(-c3cc(OC)cc(OC)c3)nn2c1C,–,–,–,–,–,·,·
CC(Cc1ccco1)NC(=O)c1ccc(C(F)(F)F)cc1 (configuration not stated),–,–,–,1.0,14,16,–
COc1ccc(C(=O)Nc2ccc3c(c2)OCCO3)cc1Br,–,–,–,–,15,15,–
CCCCCCCCN1C(=O)[C@@H](CC(=O)N2CCN(C(=O)C3CC3)CC2)C[C@@]2(C(=O)OC)C1=C[C@H](COCc1ccccc1)O[C@@H]2C,–,–,·,–,–,·,·
Cc1cccn2c(=O)c(C(=O)NC3CCCCC3)c(O)nc12,–,–,–,–,–,·,·
O=C(/C=C/c1ccccc1)Nc1cc(S(=O)(=O)N2CCOCC2)ccc1N1CCCC1,–,–,–,–,–,·,·
O=C(OCc1ccccc1)N1Cc2ccnnc2CC1c1ccccc1-c1ccc(C(F)(F)F)cc1 (configuration not stated),–,–,·,–,–,·,·
O=C1CC(Sc2nnc(-c3ccccc3O)o2)C(=O)N1c1ccccc1 (configuration not stated),–,–,–,–,–,·,·
O=C(Nc1nc2ccc(Br)cc2s1)c1ccco1,6.1,–,–,–,13.3,17.1,–
COc1ccc(-c2oc3c(c2-c2cnc(OC)nc2)C(O)CC3)cc1 (configuration not stated),–,–,·,–,–,·,·
O=c1[nH]c2ccccc2nc1/C=C/c1ccc(O)cc1,–,–,–,–,14.1,–,–
Cc1c(C(=O)Nc2cc(F)cc(F)c2)cnn1-c1ccccc1,–,–,–,–,–,·,·
O=C(c1cc(-c2ccc(F)cc2)nc2ccccc12)N1CCC1,–,–,–,–,–,·,·
COc1ccc(Nc2nnc(-c3ccc4c(c3)OCO4)o2)cc1,5.8,–,·,1.5,22,18,–
NC(=O)c1cc(N)ccc1N1CCCCC1,–,–,·,–,22,–,–
C/C(=C\c1ccccc1)C(=O)NCCc1ccccc1,–,–,–,–,18.8,15.9,–
COc1ccc(/C=N/NC(=O)c2ccc[nH]2)cc1,–,–,–,–,13.4,14.9,–
Cc1[nH]n(-c2ccccc2)c(=O)c1C=NC1CCCCC1,–,–,–,–,–,·,·
CC(=O)Nc1nc2ccc(NC(=O)c3ccco3)cc2s1,–,–,–,–,–,·,·
Cc1ccc(NC(=S)NC(=O)C2CCC2)cc1C,–,–,–,–,14,11,–
O=c1[nH]c2ccccc2nc1/C=C/c1ccc(F)cc1,–,–,–,–,16.2,10.6,–
O=C(O)c1ccc(N=Nc2c(O)[nH]c3cc(Cl)ccc23)cc1,–,3.7,6.4,–,17,19,–
Cc1cccc(-c2nnc(-c3ccccc3)o2)c1,–,–,–,–,13.4,15.8,–
SMILES,hcDAF12 agonist,DAX1 inh-1,DAX1 inh-2,ssDAF12 agonist,hgDAF-12 ag,hgDAF12 conf,LXR ag 2
COc1ccc(C(=O)c2cc3cccc(OC)c3o2)cc1,–,–,–,–,19,14,–
COc1ccc2ccccc2c1C1NC(=O)c2ccccc2N1 (configuration not stated),–,–,–,–,14,–,–
CCN(CC)S(=O)(=O)c1ccc(S(=O)(=O)N2CCN(CCC#N)CC2)cc1,–,–,–,–,–,·,·
Cc1cc(C(=O)COC(=O)c2cc(Cl)ccc2N)c(C)n1Cc1ccco1,–,3.7,–,–,14,13,–
CC12CCC(C(=O)Nc3nc4ccccc4s3)(OC1=O)C2(C)C (configuration not stated),–,–,–,–,13,–,–
Cc1cccc(NC(=O)c2ccc(N3CCOCC3)c([N+](=O)[O-])c2)n1,–,–,–,–,13.9,–,–
C(=C\c1ccccc1)/C=N/Nc1nc2ccccc2[nH]1,–,–,–,–,15,17,–
CC(=O)Nc1ccc(N=Cc2ccc(OCc3ccccc3)cc2)cc1,–,–,–,–,13.6,10.9,–
O=C1NC(c2ccc3ccccc3c2)Nc2ccccc21 (configuration not stated),–,–,–,–,14,13,–
NC(=O)N/N=C/c1sc(=O)n(-c2ccccc2)c1Cl,–,–,–,–,–,·,·
CC(=O)Nc1cccc(/C(C)=N/Nc2nc3ccccc3s2)c1,–,–,–,–,15.5,12.7,–
CC(C)(C)OC(=O)N/N=C/c1ccc(Br)cc1,–,4.2,–,–,21,16,–
FC(F)(F)c1cnc(-c2cnc(-c3ccccn3)nc2)c(Cl)c1,–,4.4,–,–,17,14,–
O=c1[nH]c2ccccc2nc1-c1nnnn1Cc1ccccc1,–,–,·,–,–,·,·
Cc1nn(-c2ccccc2)c(C)c1-c1ccccc1O,–,–,–,–,–,·,·
C[C@@H](CO)NC(=O)c1[nH]cnc1C(=O)Nc1ccccc1,–,–,·,–,–,·,·
CC(C)n1nnnc1C1c2ccccc2C(=O)N1Cc1ccc(F)cc1 (configuration not stated),–,–,·,–,–,·,·
CCOC(=O)c1sc(NC(=O)Nc2ccccc2)cc1C,–,–,–,–,16.9,22.8,–
Cc1ccc(-c2nc3ccccc3s2)cc1NC(=S)NC(=O)c1ccccc1,5.7,–,–,1.6,15,16,–
CC(C)C(N)c1csc(Nc2nncc3ccccc23)n1 (configuration not stated),–,–,·,–,14,–,–
CCn1nc(C)c(/C=N/NC(=O)c2ccoc2C)c1C,–,–,–,–,–,·,·
CO/C(N)=C(\C#N)N=Cc1ccccc1Cl,–,–,–,–,14,–,–
COc1ccccc1OCC(=O)Nc1ccc2c(c1)OCCO2,–,–,–,–,–,·,·
Fc1ccc(-c2nc3ccccc3[nH]2)cc1,–,–,–,–,18,12,–
O=C(c1cc(-c2ccc(Cl)cc2)on1)N1CCCC1,–,–,–,1.1,13.5,15.7,–
SMILES,hcDAF12 agonist,DAX1 inh-1,DAX1 inh-2,ssDAF12 agonist,hgDAF-12 ag,hgDAF12 conf,LXR ag 2
O=C1CCCN1CCCNc1ncnc2c1cnn2-c1ccc(Cl)cc1,–,–,–,–,–,·,·
C[C@H]1[C@@H](NC(=O)c2cccc(C(F)(F)F)c2)CC[C@@]23CCCN2C(=O)CCC[C@@H]13,–,·,·,–,–,·,·
O=C1CCCC(O)=C1N=Nc1ccc2c(c1)OCO2,5.9,–,–,–,14,–,–
C[C@H]1[C@H](NC(=O)c2ccc(C(F)(F)F)cc2)CC[C@@]23CCCN2C(=O)CCC[C@@H]13,–,·,·,–,–,·,·
COc1ccc(OC)c2c1sc(=NC(=O)c1ccco1)n2C,–,–,–,–,–,·,·
CCOc1cccc(/C=N\NC(=O)Cc2cccs2)c1O,–,–,·,–,–,·,·
